PubChem BioAssay (EPA / NIEHS)
The source made the active and inactive calls. Rule for the calls: active = hit-call score of the fitted dose curve at least 0.9, where 1 is the maximum; inactive = score below 0.9.

Tests used:
[1] = read-out: Urokinase-type plasminogen activator receptor (uPAR), PLAUR (gene 5329); test: BSK_4H_uPAR: BioMAP Diversity Plus: 4H Assay for Urokinase-type plasminogen activator receptor (uPAR) Biomarker Activity (AID 2283030); conditions: primary human endothelial cells (HUVEC); actives raise or lower the signal
Method in brief: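 HUVEC, 24 h post-dose; uPAR by ELISA; bidirectional fit vs DMSO baseline.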

[2] = read-out: Vascular endothelial growth factor receptor 2 (Homo sapiens) (UniProt P35968); test: BSK_4H_VEGFRII: BioMAP Diversity Plus: 4H Assay for Vascular endothelial growth factor receptor 2 (VEGFR2) Biomarker Activity (AID 2283031); conditions: primary human endothelial cells (HUVEC); actives raise or lower the signal;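 for AC50: cell-surface VEGFR2 protein level quantified by ELISA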
Method in brief: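 HUVEC (human primary), 4H system; 24 h post-dose; VEGFRII by ELISA; bidirectional curve fit vs DMSO baseline; gain or loss of signal scored.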

[3] = read-out: Vascular cell adhesion molecule 1 (VCAM1), VCAM1 (gene 7412); test: BSK_4H_VCAM1: BioMAP Diversity Plus: 4H Assay for Vascular cell adhesion molecule 1 (VCAM1) Biomarker Activity (AID 2283033); conditions: primary human endothelial cells (HUVEC); actives raise or lower the signal
Method in brief: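 VCAM-1 ELISA read 24 h after chemical dosing of HUVEC in the BioMAP 4H system, with gain or loss of signal fitted relative to DMSO. Parallel SRB staining (560 nm) checked overt cytotoxicity.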

[4] = read-out: Transforming growth factor beta 1 (TGFb1), TGFB1 (gene 7040); test: BSK_BE3C_TGFb1: BioMAP Diversity Plus: BE3C Assay for Transforming growth factor beta 1 (TGFb1) Biomarker Activity (AID 2283036;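 note: TGF-b1 protein level measured by ELISA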); conditions: primary human bronchial epithelial cells; actives raise or lower the signal
Method in brief: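 ELISA readout of TGF-b1 from human lung bronchial epithelial primary cells, taken 24 h post-treatment. Gain or loss of signal fitted relative to DMSO baseline, with parallel SRB staining for overt cytotoxicity.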

[5] = read-out: Plasminogen activator inhibitor-1 (PAI1), SERPINE1 (gene 5054); test: BSK_BE3C_PAI1: BioMAP Diversity Plus: BE3C Assay for Plasminogen activator inhibitor-1 (PAI1) Biomarker Activity (AID 2283037); conditions: primary human bronchial epithelial cells; actives raise or lower the signal
Method in brief: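 PAI-1 was measured by ELISA in human primary bronchial epithelial cultures 24 h after chemical dosing, with cytotoxicity checked by SRB total-protein staining in parallel cultures. Activity was fitted in both directions relative to DMSO.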

[6] = read-out: urokinase plasminogen activator (uPA), PLAU (gene 5328); test: BSK_BE3C_uPA: BioMAP Diversity Plus: BE3C Assay for urokinase plasminogen activator (uPA) Biomarker Activity (AID 2283038); conditions: primary human bronchial epithelial cells; actives raise or lower the signal;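 note: uPA protein level quantified by ELISA in cell cultures; uPA read one day after compound addition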
Method in brief: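 ELISA read-out of uPA in human lung primary bronchial epithelial cultures, 24 h post-dosing. Gain or loss of signal fitted bidirectionally relative to DMSO baseline; cytotoxicity checked in parallel cultures via SRB total protein stain.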

[7] = read-out: Urokinase-type plasminogen activator receptor (uPAR), PLAUR (gene 5329); test: BSK_BE3C_uPAR: BioMAP Diversity Plus: BE3C Assay for Urokinase-type plasminogen activator receptor (uPAR) Biomarker Activity (AID 2283039); conditions: primary human bronchial epithelial cells; actives raise or lower the signal
Method in brief: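 uPAR levels were measured by ELISA after 24 h compound treatment of primary human bronchial epithelial cells, fitted in both directions relative to DMSO. Parallel SRB staining served as the cytotoxicity read-out.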

[8] = read-out: Interleukin-6 (IL6), IL6 (gene 3569); test: BSK_CASM3C_IL6: BioMAP Diversity Plus: CASM3C Assay for Interleukin-6 (IL6) Biomarker Activity for (AID 2283040); conditions: primary human coronary artery smooth muscle cells; actives raise or lower the signal
[9] = read-out: Tissue plasminogen activator (tPA), PLAT (gene 5327); test: BSK_BE3C_tPA: BioMAP Diversity Plus: BE3C Assay for Tissue plasminogen activator (tPA) Biomarker Activity (AID 2283041); conditions: primary human bronchial epithelial cells; actives raise or lower the signal;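 note: tPA level quantified by ELISA one day after compound addition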
Method in brief: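 tPA measured by ELISA 24 h after dosing human primary bronchial epithelial cells (BE3C system). Changes in either direction were fitted against DMSO. Parallel cultures were stained with SRB to flag overt cytotoxicity.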

[10] = read-out: Interleukin-8 (IL8), CXCL8 (gene 3576); test: BSK_CASM3C_IL8: BioMAP Diversity Plus: CASM3C Assay for Interleukin-8 (IL8) Biomarker Activity (AID 2283042); conditions: primary human coronary artery smooth muscle cells; actives raise or lower the signal;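 note: IL-8 protein level quantified by ELISA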
[11] = read-out: Human Leukocyte Antigen - DR isotype (HLADR), HLA-DRA (gene 3122); test: BSK_CASM3C_HLADR: BioMAP Diversity Plus: CASM3C Assay for Human Leukocyte Antigen - DR isotype (HLADR) Biomarker Activity (AID 2283043); conditions: primary human coronary artery smooth muscle cells; actives raise or lower the signal;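 note: cell-surface HLA-DR protein level quantified by ELISA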
[12] = read-out: Macrophage colony-stimulating factor (MCSF), CSF1 (gene 1435); test: BSK_CASM3C_MCSF: BioMAP Diversity Plus: CASM3C Assay for Macrophage colony-stimulating factor (MCSF) Biomarker Activity (AID 2283044); conditions: primary human coronary artery smooth muscle cells; actives raise or lower the signal;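 note: M-CSF protein amount quantified by ELISA after 24 h exposure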
[13] = read-out: Low-density lipoprotein receptor (LDLR), LDLR (gene 3949); test: BSK_CASM3C_LDLR: BioMAP Diversity Plus: CASM3C Assay for Low-density lipoprotein receptor (LDLR) Biomarker Activity (AID 2283045); conditions: primary human coronary artery smooth muscle cells; actives raise or lower the signal;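 note: LDLR protein level on the cell surface quantified by ELISA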
[14] = read-out: Monocyte Chemoattractant Protein-1 (MCP1), CCL2 (gene 6347); test: BSK_CASM3C_MCP1: BioMAP Diversity Plus: CASM3C Assay for Monocyte Chemoattractant Protein-1 (MCP1) Biomarker Activity (AID 2283046); conditions: primary human coronary artery smooth muscle cells; actives raise or lower the signal;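 note: MCP-1 level quantified by ELISA 24 h after dosing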
[15] = BSK_CASM3C_Proliferation: Cell Proliferation Assessment in the BioMAP Diversity Plus: CASM3C Assay (AID 2283047); conditions: primary human coronary artery smooth muscle cells;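 note: sulforhodamine B total protein stain as relative cell number at 560 nm; sub-confluent cells exposed 48 h before staining; fitted both ways against DMSO so gain or loss of cell number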
[16] = read-out: Monokine induced gamma interferon (MIG), CXCL9 (gene 4283); test: BSK_CASM3C_MIG: BioMAP Diversity Plus: CASM3C Assay for Monokine induced gamma interferon (MIG) Biomarker Activity (AID 2283048); conditions: primary human coronary artery smooth muscle cells; actives raise or lower the signal;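 note: MIG protein level measured by ELISA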
[17] = read-out: serum amyloid A (SAA), SAA1 (gene 6288); test: BSK_CASM3C_SAA: BioMAP Diversity Plus: CASM3C Assay for serum amyloid A (SAA) Biomarker Activity (AID 2283049); conditions: primary human coronary artery smooth muscle cells; actives raise or lower the signal;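 note: SAA protein level quantified by ELISA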
[18] = read-out: Monokine induced gamma interferon (MIG), CXCL9 (gene 4283); test: BSK_BE3C_MIG: BioMAP Diversity Plus: BE3C Assay for Monokine induced gamma interferon (MIG) Biomarker Activity (AID 2283035); conditions: primary human bronchial epithelial cells; actives raise or lower the signal
Method in brief: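 ELISA quantified MIG after 24 h exposure of primary bronchial epithelial cultures, analysed in both directions relative to DMSO. Cytotoxicity tracked in parallel cultures by sulforhodamine B staining.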

[19] = read-out: Interferon-gamma inducible Protein 10 (IP10), CXCL10 (gene 3627); test: BSK_BE3C_IP10: BioMAP Diversity Plus: BE3C Assay for Interferon-gamma inducible Protein 10 (IP10) Biomarker Activity (AID 2283034); conditions: primary human bronchial epithelial cells; actives raise or lower the signal
Method in brief: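 IP-10 quantified by ELISA in human primary bronchial epithelial cell cultures at 24 hours post-dosing. Gain or loss of signal fitted relative to DMSO; parallel SRB staining assessed overt cytotoxicity.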

Measured: AC50

C#CCC1=C(C)C(OC(=O)C2C(C=C(C)C)C2(C)C)CC1=O (stereo unspecified)
inactive: [1] | [2] | [3] | [4] | [5] | [6] | [7] | [8] | [9] | [10] | [11] | [12] | [13] | [14] | [16] | [17]
active: [15] 26.8 µM

CCc1cnc(C2=NC(C)(C(C)C)C(=O)N2)c(C(=O)O)c1 (stereo unspecified)
inactive: [1] | [2] | [3] | [18] | [4] | [5] | [7] | [8] | [9] | [10] | [11] | [12] | [13] | [14] | [15] | [16] | [17]

CCOC(=O)CC(SP(=O)(OC)OC)C(=O)OCC (stereo unspecified)
inactive: [1] | [2] | [3] | [4] | [5] | [6] | [7] | [8] | [9] | [10] | [11] | [12] | [13] | [14] | [15] | [16] | [17]

CCOP(=S)(OCC)SCCSCC
inactive: [1] | [2] | [3] | [19] | [4] | [5] | [7] | [8] | [9] | [10] | [11] | [12] | [13] | [14] | [15] | [16] | [17]

CC(Oc1cccc(Cl)c1)C(=O)O (stereo unspecified)
inactive: [1] | [2] | [3] | [4] | [5] | [6] | [7] | [8] | [9] | [10] | [11] | [12] | [13] | [14] | [15] | [16] | [17]

CCCCOC(=O)[C@@H](C)Oc1ccc(Oc2ccc(C#N)cc2F)cc1
inactive: [1] | [2] | [3] | [4] | [5] | [8] | [9] | [10] | [11] | [12] | [13] | [14] | [15] | [16] | [17]
active: [7] 0.811 µM

Nc1c(Cl)cc([N+](=O)[O-])cc1Cl
inactive: [1] | [2] | [3] | [4] | [5] | [6] | [7] | [8] | [9] | [10] | [11] | [12] | [13] | [14] | [15] | [16] | [17]

CC(C)N(C(=O)SCC(Cl)=C(Cl)Cl)C(C)C
inactive: [19] | [4] | [5] | [6] | [7] | [8] | [9] | [10] | [11] | [13] | [14] | [16] | [17]
active: [1] 31.4 µM | [2] 31.1 µM | [3] 33.1 µM | [12] 34.4 µM | [15] 37.1 µM
